NPC1 promoter act: qHTS Assay for NPC1 Promoter Activators. Potency, µM (doses to about 9.22 µM), without a hit: top-dose activation, actives largely listed as activators. Huh7 NPC1 promoter luciferase reporter, 24 h. 320,000 tested, 2.4% active; note: % of control where 0% means no effect; nearly all actives have a fitted effect of over 60% in size
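NPC1 promoter–luciferase Huh7 cells; 24 h compound; luminescence.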
Rab9 prom act: qHTS Assay for Rab9 Promoter Activators; Huh7 Rab9 promoter-luciferase reporter, luminescence, 24 h; Potency, µM (doses to about 9.22 µM), inactives show top-dose activation, negative = inhibition, most hits filed as activators; 320,000 tested, 2.8% active; note: % of control where 0% means no effect; nearly all actives have a fitted effect of over 60% in size
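Huh7 cells stably carrying a Rab9 promoter-luciferase reporter, 1500 cells per well in OP-MEM I with 10% FBS, treated with compound 24 hours at 37C. Luciferase activity read by luminescence after 10 minutes with Amplite reagent.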
ELG1 genotoxic: qHTS screen for small molecules that induce genotoxicity in human embryonic kidney (HEK293T) cells expressing luciferase-tagged ELG1; HEK293T ELG1-luciferase reporter, luminescence, 16 h; Potency, µM (doses to about 46 µM), without a hit: at the top dose activity change, positive = activation, usual class: activators; 330,000 tested, 1.3% active; AID 504466, 2011; note: % of control where 0% means no effect; nearly all actives have a fitted effect of over 60% in size
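Screening used a luciferase reporter fused to human ELG1 in HEK293T cells. Luminescence was read on a CCD plate imager after 16 hr exposure and 30 min ONE-Glo incubation.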
FLuc counter: qHTS profiling assay for firefly luciferase inhibitor/activator using purifed enzyme and Km concentrations of substrates (counterscreen for miR-21 project); Luciferin 4-monooxygenase (Photinus pyralis), P08659; purified FLuc, Km substrates, luminescence inhibition; Potency, µM (series often up to 57.5 µM), inactives show at the highest dose activity change, negative = inhibition, usual class: inhibitors; 360,000 tested, 6.9% active;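 note: plate controls were vehicle for no effect and reference inhibitor for full effect; nearly all actives have a fitted effect of over 55% in size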
Target sequence (P08659 whole entry, looked up): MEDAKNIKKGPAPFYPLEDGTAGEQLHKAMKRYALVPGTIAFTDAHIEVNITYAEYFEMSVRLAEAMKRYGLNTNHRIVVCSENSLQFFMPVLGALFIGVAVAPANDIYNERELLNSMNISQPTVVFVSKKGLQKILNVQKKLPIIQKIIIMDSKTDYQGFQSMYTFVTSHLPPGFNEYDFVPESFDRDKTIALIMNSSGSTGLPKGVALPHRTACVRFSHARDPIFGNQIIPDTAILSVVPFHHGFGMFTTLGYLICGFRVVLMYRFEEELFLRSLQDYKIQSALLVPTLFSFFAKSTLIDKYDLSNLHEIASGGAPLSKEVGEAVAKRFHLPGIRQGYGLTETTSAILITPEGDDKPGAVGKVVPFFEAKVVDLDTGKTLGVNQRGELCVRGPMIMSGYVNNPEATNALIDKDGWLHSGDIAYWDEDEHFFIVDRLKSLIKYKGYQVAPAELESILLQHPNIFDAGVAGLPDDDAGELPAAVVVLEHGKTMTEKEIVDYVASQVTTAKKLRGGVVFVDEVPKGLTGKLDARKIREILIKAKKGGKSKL
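Purified P. pyralis luciferase, 10 nM final, with Km-level 10 uM D-luciferin and 10 uM ATP in 50 mM Tris acetate pH 7.5, 10 mM Mg acetate, 0.01% Tween-20, 0.05% BSA; 6-point qHTS titration about 60 µM downward; luminescence read.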
SMN2 splice up: qHTS Assay for Enhancers of SMN2 Splice Variant Expression; HEK293 SMN2-luciferase splicing reporter, luminescence, 30-36 h; Potency, µM (top dose mostly 46.1 µM), for the others: at the top dose activity change, positive = activation, actives largely listed as activators; 210,000 tested, 2.8% active; AID 1458, 2008; note: % of control where 0% means no effect; nearly all actives have a fitted effect of over 55% in size
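HEK293 cells carry an SMN2 […]–luciferase reporter in which exon 7 inclusion puts luciferase in frame. Cells were plated 10-12 h before compound addition, then incubated 30-36 h at 37C. ONE-Glo luminescence was read; sodium butyrate at 4.5 mM final served as control.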
Starred values were filed as active, the others as inactive; u = inconclusive; x = not tested or not shown; [ ] = another dose, or the depositor's remark. Shown are actives, neighbours in structure and some others; about 7.4% of the full set was active somewhere. Calls come from the whole dose curve; as a rule, active = well fitted curve in the direction sought with a large enough effect; inconclusive = small, poorly fitted or top-dose-only effect, or another doubt; inactive = no such curve, though single readings can be large; an effect the other way counts as inactive or inconclusive. Potency is the fitted concentration of half-maximal effect.

SMILES	NPC1 promoter act	Rab9 prom act	ELG1 genotoxic	FLuc counter	SMN2 splice up
COC(=O)N/N=C\C=C\c1ccc2c(c1)OCO2	4µM*	3.5µM*	2%	15µM*	6%
O=C(NCc1cccs1)c1cc(-c2cccs2)on1	3.5µM*	3.5µM*	u	u	u
CCCc1nc2ccccc2c(C(=O)OCC(=O)N2CCc3ccccc32)c1CC	-1%	-2%	-13%	u	-51%
Fc1cccc(F)c1CSc1nc2ccccc2[nH]1	1.4µM*	1µM*	u	u	10µM*
CCOc1ccccc1CNC(=O)c1nc(-c2ccc(Cl)cc2)n2c1CCCCC2	x	x	x	-12%	x
CC(=O)NN1C(=O)/C(=C\c2ccc(O)cc2)SC1=S	5%	-11%	4%	17µM*	x
O=C(CCSc1nc2ccccc2o1)Nc1ccccc1	1%	0%	-1%	-4%	x
O=C1/C(=C/c2ccccc2)CCC1C1CCCC1 (stereo not drawn)	20%	25%	u	1.2µM*	3%
CCOc1ccc(NC(=O)Nc2ccccc2C(N)=O)cc1	8%	0%	2%	1.2µM*	6%
COc1ccc2c(=O)cc(-c3ccccc3F)oc2c1	u	u	u	21µM*	x
CC(=O)NC(c1cc(F)c2cccnc2c1O)C(C)C (stereo not drawn)	-2%	-27%	x	1%	x
COc1cc(/C=N/NC(=O)c2ccc3c(c2)OCO3)ccc1O	17%	18%	u	17µM*	x
Cc1c(C(=O)NCc2ccccc2)oc2ccc(S(=O)(=O)N3CCC(C)CC3)cc12	x	x	x	0%	-12%
COc1ccccc1/C=C1/SC(=S)N(CCC(=O)Nc2cccnc2)C1=O	-2%	18%	-1%	-10%	x
Oc1ccc2ccccc2c1C=NCc1cn2ccsc2n1	-3%	-3%	2%	19µM*	9%
COc1ccc(CC(=O)Nc2nc(-c3cc(OC)ccc3OC)cs2)cc1	-8%	-5%	-10%	-3%	-39%
COC(C)(C)CCCC(C)C/C=C/C(C)=C/C(=O)O (stereo not drawn)	x	x	x	x	-3%
O=C(c1cc2c(s1)-c1ccccc1OC2)N1CCc2ccccc2C1	11%	21%	17%	u	20µM*
CC(=O)Nc1ccc2nc(NC(=O)c3ccco3)sc2c1	1.4µM*	2µM*	u	11µM*	x
Cc1[nH]c2ccccc2c1/C=N/NC(=O)c1cc(C(C)(C)C)[nH]n1	14%	0%	-5%	12µM*	x
CN(C)c1ccc(C(=O)OCC(=O)c2ccc[nH]2)cc1	x	x	16µM*	x	x
CCOc1cc2[nH]c(=O)n(Cc3ccc(C(=O)N4CCN(c5cccc(Cl)c5)CC4)cc3)c(=O)c2cc1OCC	x	x	x	-7%	x
O=C(Nc1ccc(-c2cn3ccsc3n2)cc1)C1CC1	2.2µM*	1.6µM*	u	2.7µM*	u
COc1ccc2c(c1OC)C(=O)N(c1cccc(C(F)(F)F)c1)C2	u	4.5µM*	u	5.4µM*	13µM*
CCC(=O)Nc1nc(C)c(-c2csc(Nc3ccccn3)n2)s1	u	u	2%	17µM*	15%
SMILES	NPC1 promoter act	Rab9 prom act	ELG1 genotoxic	FLuc counter	SMN2 splice up
COc1ccc(-c2c(C)c3ccc(OCC(C)=O)cc3oc2=O)cc1	2.8µM*	2.2µM*	-6%	24µM*	u
O=c1[nH]c2ccccc2nc1-c1ccc(Cl)cc1	u	2.8µM*	u	u	x
C=CCOC(=O)C1=C(C)NC(=O)NC1c1ccc2c(c1)OCO2 (stereo not drawn)	-2%	-5%	2%	5%	x
COc1ccc(NC(=O)C(=O)c2cn(CC(=O)N3CCCC3)c3ccccc23)cc1OC	-11%	4%	-12%	u	x
O=C(CSCc1ccccc1Cl)N1CCN(c2ccc(F)cc2)CC1	x	x	x	-1%	x
CC1(C)N=C(N)N=C(N)N1c1cccc(OCc2cccc([N+](=O)[O-])c2)c1	x	x	x	x	-3%[9.22 µM]
COc1cccc(OCc2cc(C(=O)N(C)Cc3nc(C)cs3)no2)c1	3.2µM*	2.2µM*	12µM*	12µM*	x
CC(C)NC(=O)c1cc(-c2ccc(Br)cc2)on1	1.4µM*	1.6µM*	u	2.7µM*	20µM*
COc1cc(/C=N/NS(=O)(=O)c2ccc(C)cc2)ccc1OCc1cccc(C(=O)O)c1	2µM*	0.89µM*	20%	0.43µM*	3.5µM*
O=C(Nc1ccccc1C(F)(F)F)c1ncoc1-c1ccco1	x	x	x	-1%	x
O=C(Nc1ccc2c(c1)OCCO2)c1ccc(Cl)cc1	0.71µM*	0.45µM*	u	1.5µM*	x
Cc1ccc2nc(NCc3ccccc3)c(C#N)cc2c1	3%	2%	4%	-3%	x
O=C(NC(=S)Nc1cccc2cccnc12)c1ccccc1	u	u	6%	7.6µM*	0%
COc1ccc(-n2nc(C(=O)NCC(=O)NC(C)C)c3ccccc3c2=O)c(OC)c1	4%	1%	-1%	0%	x
CC(=O)c1ccc(NC(=O)c2ccn[nH]2)cc1	2µM*	3.5µM*	10µM*	9.5µM*	11µM*
CCOC(=O)c1ccc(NC(=O)c2cc3cc(C)ccc3n2C)cc1	x	x	x	3%	x
COc1ccc(/C=C2\Oc3cc(OCC(=O)N4CCC(C(=O)O)CC4)ccc3C2=O)c(OC)c1OC	-1%	-6%	6%	u	x
O=C(COc1ccccc1)Nc1cccc2nsnc12	19%	0%	7%	u	-14%
S=C(Nc1ccc2nsnc2c1)N1CCCC1	14%	26%	8%	u	x
CCCCn1c(CNC(=O)c2ccc(OC)cc2)nnc1SCC(=O)Nc1ccc(OC)cc1	x	x	x	-7%	-3%
C[C@H]1CC[C@@H]2N(C1)C[C@H]1[C@@H]3C[C@H]4[C@@H](C/C(=N\O)[C@H]5C[C@@H](O)CC[C@@]54C)[C@@H]3CC[C@H]1[C@]2(C)O	x	x	x	x	6%
CCOc1ccc(/C=C/C2=Cc3c(sc(NC(=O)CSc4n[nH]c(N)n4)c3C#N)C(C)(C)C2)cc1	11%	1%	-16%	9.5µM*	3%
Cc1ccc(C)c(N2CCN(c3nc4ccccc4c(=O)n3-c3ccc(Cl)cc3)CC2)c1	x	x	x	-9%	1%
OCC1CCCN(C(=S)Nc2ccc(Oc3ccccc3)cc2)C1 (stereo not drawn)	u	1.8µM*	17%	13µM*	x
O=C(Nc1ccc(N2CCOCC2)c(Cl)c1)c1ccco1	1.4µM*	3.5µM*	2.6µM*	9.5µM*	13µM*
SMILES	NPC1 promoter act	Rab9 prom act	ELG1 genotoxic	FLuc counter	SMN2 splice up
O=C(COCc1cc(-c2ccco2)on1)Nc1ccc(OC(F)(F)F)cc1	x	x	x	-6%	x
CCOc1ccc(NC(=O)CCc2c(C)nc3nc(-c4cc(OC)cc(OC)c4)nn3c2C)cc1	x	x	x	-9%	-4%
CC(=O)Nc1ccc(OC[C@@H](O)CNC(C)C)cc1	x	x	x	x	2%[20.6 µM]
CNC(=O)COC(=O)c1cc(-c2ccco2)nc2ccccc12	-6%	-1%	-3%	u	x
C/C(=N/NC(=O)c1cc(-c2ccc(Br)s2)[nH]n1)c1ccco1	1%	-8%	4%	24µM*	-10%
Cn1c(CN2CCCCC2)nc2cc(NC(=O)c3cccc(Br)c3)ccc21	-1%	-17%	16%	u	-54%

Screens (PubChem BioAssay)
